From PubChem BioAssay
Compounds with a hit are over-represented: about 3.4% of the library has one in this group of screens.
ADAM10 inh – human ADAM10 inhibitors, primary screen, biochemical, QFRET, HTS; Disintegrin and metalloproteinase domain-containing protein 10 (Homo sapiens), O14672; recombinant ADAM10, EDANS/DABCYL FRET peptide cleavage, 3 h; inhibition, % at 7 µM; 370,000 compounds, 0.62% hits; AID 720582, 2013;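 active = inhibition above a per-campaign cutoff equal to the mean of compounds falling between control-based bounds plus 3 SD, cut at about 20% in these data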
PLCg1 inh – PLC-gamma1 enzyme inhibitors, primary screen, biochemical, fluorescence, purified enzyme; 1-phosphatidylinositol 4,5-bisphosphate phosphodiesterase gamma-1 (Homo sapiens), P19174; fluorogenic substrate; inhibition, % at 12.2 µM; 370,000 compounds, 0.84% hits; AID 720700, 2013; in the data active = inhibition above about 9.5%
PLCb3 inh – human PLC-beta3 inhibitors, primary screen, biochemical, fluorescence. AID 720704, 2013. 1-phosphatidylinositol 4,5-bisphosphate phosphodiesterase beta-3 (Homo sapiens), Q01970. 370,000 compounds, 0.18% hits. inhibition, % at 12.2 µM. Purified PLC-beta3, fluorogenic substrate
ADAM17 inh – ADAM17 inhibitors, primary screen, biochemical, QFRET. Disintegrin and metalloproteinase domain-containing protein 17 (Homo sapiens), P78536. recombinant ADAM17, EDANS/DABCYL FRET peptide cleavage. inhibition, % at 6.95 µM. 370,000 compounds, 0.83% hits. AID 720648, 2013;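 active = inhibition above the mean of compounds lying between control limits plus 3 SD, set per campaign, cut at about 8.5% in these data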
sPLA2-III inh – human group III sPLA2 inhibitors, primary screen, biochemical, QFRET, BODIPY PC-A2 liposome substrate. QFRET BODIPY PC-A2 liposome hydrolysis, fluorescence. inhibition, % at 12.2 µM. 370,000 compounds, 0.56% hits. AID 743126, 2013;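 active = inhibition above mean plus 3 SD of compounds lying within the high and low control bounds, cut at about 19% in these data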
proKLK7 act – proKLK7 zymogen activators, primary screen, biochemical, fluorescence intensity; Kallikrein-7 (Homo sapiens), P49862; purified proKLK7, EDANS-DABCYL substrate fluorescence; 100% is mature enzyme control, 0% vehicle; 370,000 compounds, 0.9% hits; AID 652039, 2013; activation, % at 7 µM;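 active = activation above the mean of all tested compounds plus 3 SD, computed per campaign excluding outliers beyond control limits, cut at about 13% in these data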
PLCgamma1 ctr – PLC-gamma1 enzyme inhibitors, counter-screen for PLC-beta3 inhibitor project, biochemical, fluorescence; purified PLC-gamma1, fluorogenic substrate; 3,300 compounds, 3.1% hits; inhibition, % at 12.3 µM; shares compounds with PLCg1 inh; in the data active = inhibition above about 9.5%
PLCbeta3 conf – PLC-beta3 inhibitor confirmation, biochemical, fluorescence, purified enzyme; shares compounds with PLCg1 inh; fluorogenic substrate fluorescence; inhibition, % at 12.3 µM; 3,300 compounds, 1% hits; AID 743261, 2014
Each line names hits and unclear results; the compound was inactive in the other large screens (follow-up assays come after a bar, where shown). Rule as the data show it, unless noted: active = inhibition above about 11%; inactive = the rest.

CC(C)(C)NC(=O)CCN(/N=C/c1ccc([N+](=O)[O-])o1)C1=NS(=O)(=O)c2ccccc21	none
CCc1noc(C)c1C(=O)Nc1cc(S(=O)(=O)N(CC)CC)ccc1N1CCOCC1	none
CCCCn1c(N)c(N(CCOC)C(=O)COC(=O)COc2cc(C)ccc2Cl)c(=O)[nH]c1=O	none
O=C(CN1CCN(S(=O)(=O)c2ccc(Br)cc2)CC1)N/N=C/c1ccncc1	none
NS(=O)(=O)c1ccc(NC(=O)CN2C(=O)C3C4C=CC(C4)C3C2=O)cc1 (centres undefined)	none
COc1ccccc1-c1nnc(SCC#CCOC(=O)c2ccc(F)cc2)o1	none (no result: proKLK7 act)
O=C(COC(=O)c1c[nH]c2ccccc12)Nc1ccc(F)cc1	none
Cc1c(CCOC(=O)C23CC4CC(CC(C)(C4)C2)C3)sc[n+]1CC(=O)c1ccccc1	PLCg1 inh 12 | PLCgamma1 ctr inactive | PLCbeta3 conf inactive
CC(C)OC(=O)CSc1nnc(CNc2cccc(Cl)c2)n1C	PLCg1 inh 10 | PLCgamma1 ctr inactive | PLCbeta3 conf inactive
COc1ccccc1CCn1cnc(-c2cccc(Cl)c2)c1CC(C)C	none
COc1cccc(S(=O)(=O)Nc2ccc3c(c2)OCCO3)c1	PLCg1 inh 9.6 | PLCgamma1 ctr inactive | PLCbeta3 conf inactive
COc1cc2c3cc1Oc1cc(ccc1O)C[C@@H]1c4c(cc(OC)c(O)c4Oc4ccc(cc4)C[C@@H]3N(C)CC2)CC[N+]1(C)C	PLCg1 inh 13 | PLCgamma1 ctr inactive | PLCbeta3 conf inactive
Cc1ccc(-c2c[n+](CC(=O)Nc3ccccc3C)c3n2CCC3)cc1	PLCg1 inh 9.8 | PLCgamma1 ctr inactive | PLCbeta3 conf inactive
COc1ccc(S(=O)(=O)NCc2ccccn2)cc1NC(=O)c1ccccc1C	none
NC(=O)NCc1ccc(Cl)cc1	PLCg1 inh 12 | PLCgamma1 ctr inactive | PLCbeta3 conf inactive
O=C(COC(=O)/C=C/c1cccc(Cl)c1)Nc1ccc(N2CCOCC2)cc1	none
Cc1sc(NC(=O)CCC(=O)O)c(C#N)c1C	PLCg1 inh 11 | PLCgamma1 ctr inactive | PLCbeta3 conf inactive
COC(=O)NNC(=O)C12CC3CC(CC(C3)C1)C2	PLCg1 inh 14 | PLCgamma1 ctr inactive | PLCbeta3 conf inactive
Cc1cnc(C(=O)OCC(=O)NCc2ccc3c(c2)OCO3)cn1	PLCb3 inh 11 | PLCgamma1 ctr inactive | PLCbeta3 conf inactive
CCOc1ccc2nc(SCC(=O)Nc3ncccn3)[nH]c2c1	PLCg1 inh 11 | PLCgamma1 ctr inactive | PLCbeta3 conf inactive
O=C(CSc1n[nH]c(Cc2ccccc2)n1)Nc1ccccc1Br	none
Cc1cc(SCC(=O)N2CCCC2=O)nc2ccccc12	PLCg1 inh 12 | PLCgamma1 ctr inactive | PLCbeta3 conf inactive
CCOc1cc(Br)cc(C(c2c(C(=O)O)[nH]c3ccccc23)c2c(C(=O)O)[nH]c3ccccc23)c1O	PLCg1 inh 28 | PLCgamma1 ctr 48 | PLCbeta3 conf inactive
O=C1[C@H]2[C@@H](c3ccccc3)N[C@]3(CCCN(Cc4ccc(C(F)(F)F)cc4)C3=O)[C@H]2C(=O)N1Cc1ccccc1	none
Cc1cc2ncn(S(=O)(=O)N3CCCCC3)c2cc1C	none
CCC(CC)c1nn2c(N)c(/C=C3\C=Nc4ccccc43)c(=O)nc2s1	PLCg1 inh 10 | PLCgamma1 ctr inactive | PLCbeta3 conf inactive
NC(Cc1ccc(F)cc1)c1csc(Nc2cc(NCc3ccco3)ncn2)n1 (centres undefined)	none
O=C(O)c1cccc(-c2ccc(/C=c3/sc4nc5ccccc5n4c3=O)o2)c1	PLCg1 inh 18 | PLCgamma1 ctr inactive | PLCbeta3 conf inactive
O=C(CSc1nccn1Cc1ccco1)Nc1cccc(F)c1	PLCg1 inh 10.0 | PLCgamma1 ctr inactive | PLCbeta3 conf inactive
O=C(Nc1nnc([C@@H]2C[C@H](O)[C@@H](CO)O2)s1)NC(c1ccccc1)c1ccccc1	none
COC(=O)CCCCC1SCC(NC(=O)OC)C1NC(=O)OC (centres undefined)	none
CCN1c2ccccc2-c2nc3ccccc3n2C1c1cccnc1 (centres undefined)	none
CCc1c(-c2cccc(F)c2)ncn1CCc1ccccc1OC	none
CN1CCN(c2ccc(CNC[C@H]3O[C@@H](n4cnc5c(=O)[nH]c(N)nc54)[C@H](O)[C@@H]3O)c(F)c2)CC1	PLCg1 inh 9.8 | PLCgamma1 ctr inactive | PLCbeta3 conf inactive
CCc1ccccc1NC(=O)CC1SCCNC1=O (centres undefined)	PLCg1 inh 11 | PLCgamma1 ctr inactive | PLCbeta3 conf inactive
O=C(CC1SCCNC1=O)Nc1cccc(Cl)c1 (centres undefined)	none
O=C(CCc1ccc(S(=O)(=O)NCCc2ccccc2)cc1)Nc1ccc2c(c1)OCO2	PLCg1 inh 10 | PLCgamma1 ctr inactive | PLCbeta3 conf inactive
Nc1ccn([C@@H]2O[C@H](C(=O)N[C@H](Cc3ccccc3)C(=O)N3CCN(CCO)CC3)[C@@H](O)[C@H]2O)c(=O)n1	none
COc1ccc(CS(=O)(=O)c2ncn[nH]2)cc1	PLCg1 inh 37 | PLCgamma1 ctr 20 | PLCbeta3 conf inactive
O=C1C2C3C=CC(CC3)C2C(=O)N1c1cccc(Br)c1 (centres undefined)	none
COc1ccc(C(=O)N2CCC(C(=O)Nc3ccc4c(c3)OCCO4)CC2)cc1	PLCb3 inh 12 | PLCgamma1 ctr inactive | PLCbeta3 conf inactive
CCCNC(=O)C1(C)CCN(C(=O)c2ccc(C)c(F)c2)C1 (centres undefined)	PLCb3 inh 12 | PLCgamma1 ctr inactive | PLCbeta3 conf inactive
O=C(NCCc1ccc(C(F)(F)F)cc1)C1CCC(=O)N(CCCN2CCCC2=O)C1 (centres undefined)	none
CCC(C)[C@H]1CNCCN1CCc1cccc2ccccc12 (some centres undefined)	PLCg1 inh 10.7 | PLCgamma1 ctr inactive | PLCbeta3 conf inactive
Cc1ccc(NC(=O)/C(C#N)=C/c2ccsc2)c(C)c1	PLCb3 inh 11 | PLCgamma1 ctr inactive | PLCbeta3 conf inactive
NS(=O)(=O)c1ccc(CCNC(=O)CCCCCNc2nc(=S)[nH]c3ccccc23)cc1	PLCg1 inh 10 | PLCgamma1 ctr inactive | PLCbeta3 conf inactive
